Results on 102 molecules are retold here after PubChem BioAssay AID1001 (Sanford-Burnham Center for Chemical Genomics, 2008).

Structures are written as SMILES. The campaign covered roughly 200,000 compounds. About 50 (0.03%) were called active. No rule for the calls is given here. The entries come from a sample that favours actives as a whole. Measured potencies and affinities stand elsewhere.

For this experiment, the target named is Alkaline phosphatase, tissue-nonspecific isozyme (Homo sapiens) (UniProt P05186). The experiment is described as follows: stimulation of alkaline phosphatase TNAP activity – biochemical, luminescent, no phosphate acceptor, uHTS, primary screen (AID 1001). Particulars: purified TNAP, luminescent activation assay, at 20 µM, active compounds read high.
Sequence of Alkaline phosphatase, tissue-nonspecific isozyme (Homo sapiens) (P05186 whole entry, looked up): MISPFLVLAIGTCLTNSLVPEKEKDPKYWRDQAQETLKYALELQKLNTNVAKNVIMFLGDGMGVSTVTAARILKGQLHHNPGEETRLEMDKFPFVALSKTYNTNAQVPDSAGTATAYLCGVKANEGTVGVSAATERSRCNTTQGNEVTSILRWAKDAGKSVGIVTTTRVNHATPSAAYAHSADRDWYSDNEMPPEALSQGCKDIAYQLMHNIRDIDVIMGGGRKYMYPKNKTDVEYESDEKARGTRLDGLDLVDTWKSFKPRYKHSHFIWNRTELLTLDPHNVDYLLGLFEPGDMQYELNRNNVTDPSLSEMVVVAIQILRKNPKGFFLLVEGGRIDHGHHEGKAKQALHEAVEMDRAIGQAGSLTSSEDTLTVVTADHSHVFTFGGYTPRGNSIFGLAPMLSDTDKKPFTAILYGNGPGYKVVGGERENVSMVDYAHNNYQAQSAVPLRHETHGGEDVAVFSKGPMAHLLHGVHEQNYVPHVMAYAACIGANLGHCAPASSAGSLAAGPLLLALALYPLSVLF
As to `Cc1ccc2nc(-c3ccccc3)c(CN3CCN(c4ccccc4F)CC3)n2c1`, the activation fold is 1.1 (inactive).
Take `COc1cc(OC)cc(-c2nnc(Nc3nc4c(F)cccc4s3)o2)c1`: the activation fold is 1.2 (inactive).
On to `Cc1ccc(/C=N/NC(=O)c2nn(C)cc2Cl)cc1`, for which the activation fold is 1.1 (inactive).
Turning to `CC(C)N1CC(O)=C(c2nc3ccccc3[nH]2)C1=N`, the activation fold is 1.4 (inactive).
Take `COc1ccc(/C=C2\SC(=O)N(CC(=O)NNC(=O)c3ccccc3O)C2=O)cc1OC`: the activation fold is 2.4 (inactive).
The result for `CC(C)CC(CC(C)C)=NNC(=O)c1ccc2c(c1)OCO2` reads 1.1 (inactive); that for `Cn1ncc2c(NNC(=O)c3ccc(Cl)cc3Cl)ncnc21`, 2.4 (inactive).
As to `CC(C)CCC(C(=O)O)C(C)CC(=O)NNC(=O)c1ccco1` (configuration not stated), the activation fold is 1.1 (inactive).
Under `Cn1c(C(=O)NCC2CCCO2)cc2c(=O)n(C)c3ccccc3c21` (configuration not stated) stands 1.1 (inactive).
The result for `C=CCN1C(=O)C(C)(C)Nc2ccccc21` reads 1.1 (inactive); that for `O=S(=O)(Nc1ccc2c(c1)OCO2)c1ccccc1`, 1.1 (inactive); that for `O=C(CN1CCOCC1)NCCC12CC3CC(CC(C3)C1)C2`, 1.2 (inactive).
Under `CCOC(=O)c1csc(Nc2nc3ccc(F)cc3s2)n1` stands 1.1 (inactive).
With `N#Cc1c(SCC(=O)O)nc(-c2ccccc2)c2c1CCCC2`, the activation fold is 1 (inactive).
Turning to `Cn1cccc1C(=O)C(=O)Nc1ccccc1C(F)(F)F`, the activation fold was 1.2 (inactive).
The result for `CCSC1=C(C#N)C2(CCCC2)C(C#N)=C(N)N1` reads 1 (inactive); that for `Cc1cc(NC(=O)CCC(=O)N(Cc2ccco2)C(C(=O)NC2CCCCC2)c2cccs2)no1` (configuration not stated), 1.1 (inactive); that for `COc1ccc(/C=C2/SC(=O)N(CC(=O)NCCC(C)C)C2=O)cc1OC`, 1.1 (inactive).
Regarding `COc1ccc(C)cc1-n1[nH]nnc1=S`, the activation fold was 1 (inactive).
In the case of `O=C(O)c1ccc(CNC(=O)c2ccc(C(F)(F)F)cc2)cc1`, the activation fold is 1 (inactive).
For `Cc1cccc(C)c1NC(=O)C1(N(Cc2ccco2)C(=O)c2ccccn2)CCCC1`, the activation fold was 1 (inactive).
The result for `Cc1cc2cc3c(cc2nc1SCC(=O)O)CCC3` reads 1 (inactive).
`Cc1cccc(-c2nsc(SCC(=O)N3CCCC3)n2)c1`: the activation fold is 1.1 (inactive).
`Clc1ccc(OCCn2ccnc2)c(Cl)c1`: the activation fold was 1 (inactive).
Turning to `CNC(=S)NNC(=O)c1ccc2c(c1)OCO2`, the activation fold is 1.6 (inactive).
On to `CC(=O)NC(=S)Nc1ccc(NC(=O)COc2ccc(C(C)C)cc2)cc1`, for which the activation fold is 1 (inactive).
Consider `Cc1c(-n2cccc2C=O)cccc1[N+](=O)[O-]`, for which the activation fold was 1.6 (inactive).
Turning to `Cc1coc(C)c1C(=O)CC1(O)C(=O)N(CCc2ccccc2)c2ccccc21` (configuration not stated), the activation fold is 1.1 (inactive).
As for `O=C(CN1C(=O)S/C(=C\c2ccccc2)C1=O)NNC(=O)c1ccccc1O`, the activation fold is 2.2 (inactive).
As to `CCc1ccc2oc(-c3ccc(OC)cc3)cc(=Nc3c(C)n(C)n(-c4ccccc4)c3=O)c2c1`, the activation fold is 0.9 (inactive).
Under `COc1ccc(C(CNC(=O)CN2C(=O)NC3(CC(C)CC(C)(C)C3)C2=O)N2CCOCC2)cc1` (configuration not stated) stands 1.2 (inactive).
Consider `CC(C)(Oc1ccc(Cl)cc1)C(=O)NCc1ccc(S(N)(=O)=O)cc1`, for which the activation fold was 1.2 (inactive).
For `Cn1c(=O)c2c(nc(NCc3ccco3)n2C)n(C)c1=O`, the activation fold is 1.1 (inactive).
Under `Cn1nc(CC(=O)NC2CCCCC2)c2ccccc2c1=O` stands 1.1 (inactive).
For the molecule `Cc1cc(NC(=O)CN2CCN(C)CC2)no1`, the activation fold is 1.1 (inactive).
As for `Cc1cccc2sc(NC(=O)CN(C)S(=O)(=O)c3ccc(Br)s3)nc12`, the activation fold was 1 (inactive).
Regarding `CCOCCCNC(=O)CCC(=O)NNc1nc2ccccc2c2nc(-c3ccccc3)nn12`, the activation fold was 2.1 (inactive).
As to `O=C1N(CCCCN2C(=O)C3(OCCO3)c3ccccc32)c2ccccc2C12OCCO2`, the activation fold was 1.2 (inactive).
With `O=c1cc(N2CCc3ccccc3C2)[nH]c(=O)n1Cc1ccc(F)cc1`, the activation fold is 1 (inactive).
Turning to `O=c1[nH]c(NCCO)nc2c1C1(CCCCC1)Cc1ccccc1-2`, the activation fold was 1 (inactive).
On to `COC(=O)c1ccc(N=Cc2c(C(F)(F)F)[nH][nH]c2=O)cc1`, for which the activation fold is 0.8 (inactive).
Take `COc1ccc2nc(C)cc(SCC(=O)NNC(=O)COc3ccc(C)cc3)c2c1`: the activation fold was 1.1 (inactive).
The result for `COc1ccc(C2C(C(=O)OC3CCCCC3)=C(C)Nc3nnnn32)c(OC)c1OC` (configuration not stated) reads 1 (inactive); that for `COc1ccc(S(=O)(=O)Nc2ccccc2C)cc1`, 1 (inactive); that for `Cn1c(N/N=C2\CCCc3ccccc32)nc2c1c(=O)n(Cc1ccccc1)c(=O)n2C`, 2.9 (inactive).
Turning to `CCN1/C(=C/C=C/C=C/c2sc3ccccc3[n+]2CC)Sc2ccccc21`, the activation fold was 53.2 (active).
With `CC(C)C(=O)NNC(=O)c1ccccn1`, the activation fold was 1.2 (inactive).
As for `Cc1cc([N+](=O)[O-])nn1CC(=O)Nc1ccc(F)cc1`, the activation fold is 1.1 (inactive).
As for `COc1ccccc1NC(=S)NNC(=O)c1nn(C)c(C)c1Cl`, the activation fold is 1.2 (inactive).
For the molecule `CCOC(=O)c1ccc(NCc2ccc3c(c2)OCO3)cc1`, the activation fold is 1 (inactive).
Take `CC(C)C(OC(=O)C1=Cc2ccccc2OC1)C(=O)NC1CCCC1` (configuration not stated): the activation fold is 1.2 (inactive).
For the molecule `Cc1cccc(C)c1NC(=O)C1(N(C(=O)c2ccccn2)c2ccc(O)cc2)CCCCC1`, the activation fold is 1 (inactive).
On to `N=c1c2c(-c3ccccc3)c(-c3ccccc3)n(Cc3ccco3)c2ncn1CCCn1ccnc1`, for which the activation fold was 2.7 (inactive).
As to `S=C(NCCCn1ccnc1)Nc1ccc(Cl)cc1Cl`, the activation fold was 1 (inactive).
In the case of `O=C(NCCCn1ccnc1)/C(=C\c1cccnc1)NC(=O)c1ccccc1F`, the activation fold is 1 (inactive).
As for `Cc1cc(C)c(NC(=O)CN2CCN(C)CC2)c(C)c1`, the activation fold was 1.2 (inactive).
The result for `COc1ccc(NC(=S)N2CCCC2c2ccc(OC)c(OC)c2)cc1` (configuration not stated) reads 0.9 (inactive); that for `C=CCNC(=O)c1cc(-c2ccc(Br)cc2)on1`, 1.2 (inactive); that for `Fc1ccc(C2CC(c3ccc(F)cc3)n3ncnc3N2)cc1` (configuration not stated), 1.1 (inactive).
For the molecule `O=c1cc(NCc2ccc3c(c2)OCO3)[nH]c(=O)n1-c1ccc(Cl)cc1`, the activation fold was 1.1 (inactive).
Take `O=C(CCC(=O)Nc1ccc(Cl)cc1Cl)NNC(=O)Nc1ccccc1`: the activation fold was 1.3 (inactive).
Regarding `O=C(NCCCN1CCCC1=O)c1ccc(OCc2ccccc2)cc1`, the activation fold was 1.1 (inactive).
Under `CCOc1ccccc1-c1c2cc(O)c(=O)cc-2oc2cc(O)c(O)cc12` stands 0.6 (inactive); under `CNC(=S)NC1CC2CCCC(C1)N2Cc1ccc(C)cc1` (configuration not stated), 1.1 (inactive); under `CCc1cc2c(=O)[nH]c(-c3ccccn3)nc2s1`, 1.8 (inactive).
Consider `c1ccc2c(c1)Nc1nccnc1S2`, for which the activation fold was 1 (inactive).
With `Cc1c2cc(O)c(=O)cc-2oc2cc(O)c(O)cc12`, the activation fold is 0.4 (inactive).
For the molecule `CCCc1cc(C(=O)NNC(=S)NCC)c2ccccc2n1`, the activation fold is 1.1 (inactive).
As for `CN(C)CCNc1ccc(-c2nn(C)c(=O)c3ccccc23)cc1[N+](=O)[O-]`, the activation fold was 1 (inactive).
On to `O=C(CCN1C(=O)/C(=C\c2ccccc2)SC1=S)NNC(=O)c1cccnc1`, for which the activation fold was 1.6 (inactive).
As to `COC(=O)C1=C(C)N=C2SC(C#N)=C(N)N2C1c1ccc(OC)cc1` (configuration not stated), the activation fold was 1 (inactive).
For `COc1ccc(N/C=C\C(=O)c2ccc(Br)cc2)cc1OC`, the activation fold is 1.1 (inactive).
For the molecule `O=C1c2ccc(Br)cc2C(=O)N1c1ccc(Cc2ccncc2)cc1`, the activation fold is 1.1 (inactive).
For the molecule `COc1ccccc1CC(Cc1nc2ccccc2[nH]1)c1nc2ccccc2[nH]1` (configuration not stated), the activation fold was 2.8 (inactive).
As to `CC(=O)c1ccc(NC(=O)COc2ccc3c(c2)OCO3)cc1`, the activation fold was 1.1 (inactive).
Regarding `COC(=O)NNC(=O)c1ccc(C(C)(C)C)cc1`, the activation fold was 1.1 (inactive).
Take `CCNC(=S)NNC(=O)c1cc(C)nc2ccccc12`: the activation fold is 1.7 (inactive).
In the case of `CN(C)CCNC(=O)c1ccc(-c2nn(C)c(=O)c3ccccc23)cc1`, the activation fold is 1.1 (inactive).
The result for `Cn1c(=O)c2c(ncn2CC(=O)N/N=C/c2ccco2)n(C)c1=O` reads 1.1 (inactive).
The result for `Cc1ccccc1NC(=O)c1ccc(S(=O)(=O)C(F)F)cc1` reads 1.1 (inactive); that for `Cc1nc(N2CCN(C(c3ccccc3)c3ccccc3)CC2)nc2c1C(=O)CCC2`, 1.1 (inactive).
As for `CC(C)(C)c1ccc(C(=O)NNC(=O)c2ccc(Cl)cc2)cc1`, the activation fold was 1.9 (inactive).
In the case of `Clc1ccc(SCCn2ccnc2)cc1`, the activation fold was 1.1 (inactive).
With `Cn1c(=O)c2c(nc(N/N=C3\CCCc4ccccc43)n2Cc2ccc(F)cc2)n(C)c1=O`, the activation fold is 2.2 (inactive).
Take `CC[n+]1c(/C=C/C=C/N(C(C)=O)c2ccccc2)sc2ccccc21`: the activation fold was 0.7 (inactive).
With `COc1ccc(-n2cc(CNCCc3cscn3)c(-c3ccccc3Cl)n2)cc1`, the activation fold was 1.1 (inactive).
On to `O=C(OCc1cc2ccccc2[nH]c1=O)C1CCCO1` (configuration not stated), for which the activation fold was 1.1 (inactive).
With `O=C(O[C@@H]1OC2COC(=O)c3cc(O)c(O)c(O)c3-c3c(cc(O)c(O)c3O)C(=O)O[C@@H]([C@H]1O)[C@@H]2O)c1cc(O)c(O)c(O)c1`, the activation fold was 1.3 (inactive).
The result for `COC(=O)Cn1c(CN2CCC(Cc3ccccc3)CC2)nc2c1c(=O)n(C)c(=O)n2C` reads 1.1 (inactive).
The result for `COc1ccc(OC)c(-c2c3cc(O)c(=O)cc-3oc3cc(O)c(O)cc23)c1` reads 3.9 (active).
As for `CCCCN1CNC(=S)N(Cc2ccccc2)C1`, the activation fold is 0.9 (inactive).
Under `Cc1cc2oc(=O)cc(CN3CCN(Cc4ccccc4)CC3)c2cc1Cl` stands 1 (inactive).
For the molecule `Cc1ccc(C)c(NC(=O)CS(=O)(=O)c2c[nH]c3ccccc23)c1`, the activation fold was 1 (inactive).
For the molecule `O=C(Nc1ccccc1-c1ccccc1)NC1CC2CCCC(C1)N2Cc1ccc(F)cc1` (configuration not stated), the activation fold was 2.7 (inactive).
With `CCn1c(CNc2ccc(C(=O)O)cc2)nc2ccccc21`, the activation fold was 1.1 (inactive).
On to `COc1cccc(OCCOCCNCCO)c1`, for which the activation fold is 1.1 (inactive).
Turning to `COCCNC(=S)N/N=C(\C)c1ccccc1F`, the activation fold is 1 (inactive).
As to `COc1cccc(-c2nnc(Nc3nc4c(F)cccc4s3)o2)c1`, the activation fold was 1.7 (inactive).
As for `C=CCN1C(=O)C2(NC(=O)c3ccccc3N2)c2ccccc21` (configuration not stated), the activation fold is 1.1 (inactive).
Consider `CNC(=O)N(O)C1N(C)C(=O)N(Cc2ccccc2)C1(C)C` (configuration not stated), for which the activation fold is 1.1 (inactive).
On to `COc1ccc(Cl)cc1NC(=O)CN1CCC(n2nnc3ccccc32)CC1`, for which the activation fold was 1.1 (inactive).
Regarding `CCn1cc(S(=O)(=O)CC(=O)Nc2ccc3c(c2)OCCO3)c2ccccc21`, the activation fold was 1.1 (inactive).
